# In the library only some 2.4% were active in any assay of this set; here they are far more common.
# D2 PAM-1 = potentiates the human D2 dopamine receptor allosterically; P14416; DiscoveRx D2 beta-arrestin cells, luminescence, 90 min; 100% = 57 uM dopamine signal; 360,000 compounds, 0.23% hits; potentiation, % (concentration not given with the values); in the data active = potentiation above about 50%; inconclusive = mostly about 30% to 49%
# Target sequence (P14416 whole entry, looked up): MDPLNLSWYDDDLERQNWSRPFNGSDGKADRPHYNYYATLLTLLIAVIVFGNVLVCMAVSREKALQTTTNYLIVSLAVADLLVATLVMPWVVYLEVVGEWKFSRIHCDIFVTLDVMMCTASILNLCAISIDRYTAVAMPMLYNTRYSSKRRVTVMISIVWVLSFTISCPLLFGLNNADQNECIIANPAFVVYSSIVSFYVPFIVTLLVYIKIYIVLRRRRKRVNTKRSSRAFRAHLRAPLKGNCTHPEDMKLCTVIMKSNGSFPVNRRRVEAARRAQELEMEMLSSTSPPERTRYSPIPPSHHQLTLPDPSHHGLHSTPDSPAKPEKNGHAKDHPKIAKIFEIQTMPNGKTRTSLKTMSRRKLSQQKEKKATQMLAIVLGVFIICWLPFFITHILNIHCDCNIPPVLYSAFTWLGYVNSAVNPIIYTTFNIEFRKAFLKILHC
#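 PathHunter D2 cells, attached overnight at 37 deg C, received compound in DMSO plus dopamine at EC20 (50 nM final) for 90 min at 37 deg C. Beta-arrestin recruitment was read as luminescence after 1 h with detection reagent at ambient temperature.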
# D2 ag-1 = agonists of human D2 dopamine receptor; P14416; HEK293 T-REx D2 cells, calcium flux agonist mode; activation, % at 2 µM; 340,000 compounds, 0.53% hits; AID 485358;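 active = activation over 3 SD above normal in the single-dose calcium agonist read, cut at about 30% in these data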; note: 0% is about no effect
#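 Agonism scored from kinetic calcium signal (1 read/sec, 180 s) following compound pin transfer, after a 10 s baseline. Cells: HEK293 Trex line expressing inducible D2 receptor coupled to calcium, dye-loaded after overnight culture at 30 C.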
# D2 ag-2 = activates the human D2 dopamine receptor | P14416 | DiscoveRx PathHunter D2 beta-arrestin, luminescence, 90 min; 100% = 57 uM dopamine signal | activation, % (no concentration beside the values) | 360,000 compounds, 0.084% hits | AID 624465; in the data active = activation above about 40%; inconclusive = between about 15% and that limit
#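 Agonist mode: compounds alone added to overnight-plated D2 PathHunter cells for 90 min at 37 C, with 57 uM final dopamine (EC100) defining full response. Beta-arrestin recruitment detected by chemiluminescent reagent, read after 1 h at ambient temperature.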
# D2 antagonist = antagonizes the human D2 dopamine receptor; P14416; HEK293 TREx D2 cells, calcium flux, dopamine EC80; inhibition, % at 10 µM; 340,000 compounds, 2% hits; in the data active = inhibition above about 30%; inactive = below that, where a call was filed; note: 0% is about no effect
#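 Cells plated overnight at 30 C with tetracycline; no-wash calcium dye, 30–90 min RT; 10 s baseline; compound pinned; 180 s read; EC80 dopamine added; another 180 s read.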
# D2 PAM-2 = D2 dopamine receptor (human) potentiation. potentiation, % at 10 µM. P14416. 340,000 compounds, 0.34% hits. HEK293 T-REx D2, calcium flux, EC20 dopamine potentiation;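 active = potentiation over 3 SD above the plate norm, cut at about 30% in these data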; note: 0% is about no effect
#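 Potentiation of an EC20 dopamine calcium response is measured in a force-coupled, tetracycline-inducible Hek293 Trex D2 line. Compound-only kinetic reads over 180 s flag agonists before dopamine addition.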
# An asterisk follows results filed as active; ? = inconclusive; nt = not tested or not shown.
SMILES,D2 PAM-1,D2 ag-1,D2 ag-2,D2 antagonist,D2 PAM-2
COc1ccc(Cn2c3nc4ccccc4nc3c3c(=O)n(Cc4ccco4)c(C)nc32)cc1,nt,1,nt,33*,-4
COc1ccc(NC(=O)CCN2C(=O)c3ccc([N+](=O)[O-])cc3C2=O)c(OC)c1,56*,-1,?,1,-2
CC1(C(=O)NS(=O)(=O)c2cccc(C#N)c2)CCN1C(=O)CCC1CCCC1 (stereo unspecified),-3,nt,-2,nt,nt
CC(=O)Nc1ccc(S(=O)(=O)N2CCN(Cc3csc(C)n3)CC2)cc1,53*,0,-5,-7,9
Cc1ccc(NC(=O)CCNCc2ccco2)cc1S(=O)(=O)N(C)C,-21,-6,2,34*,-10
COc1ccc(Cl)cc1NC(=O)c1ccccc1C,-26,-1,-3,32*,0
COc1ccc(CCNC(=O)COC(=O)c2ccc(N3CCCC3=O)cc2)cc1OC,3,2,2,-2,11
Cc1ccc(NC(=O)CN(C)S(=O)(=O)c2ccc3c(c2)n(C)c(=O)c(=O)n3C)c(C)c1,-6,-1,-5,1,0
Cc1ccc(SCc2cc(-c3ccc(Cl)cc3)no2)cc1,-7,nt,0,nt,32*
O=C(N/N=C/C(Br)=C/c1ccccc1)c1ccc([N+](=O)[O-])cc1,-20,0,4,39*,-9
CCOC(=O)c1ccc(NC(=S)N(CCCN2CCCC(C)C2)Cc2cccs2)cc1 (stereo unspecified),-28,3,-3,40*,-32
COCCNC(=O)c1ccc(CS(=O)(=O)c2ccccc2OC)o1,-2,-1,-20,6,9
COc1cccc(N2CCN(Cc3ncc(-c4ccccc4)o3)CC2)c1,-17,-1,-1,48*,-28
CN(C)S(=O)(=O)c1cccc(NC(=O)CCNC(=O)Nc2ccccc2)c1,-4,nt,-1,nt,nt
Cc1c(NC(=O)COc2cccc(F)c2)c(=O)n(-c2ccccc2)n1C,16,1,1,10,-4
CCOC(=O)c1c(NC(=O)OC)sc(C(=O)N(C)C)c1C,14,0,4,69*,-5
CCN(c1ccccc1)S(=O)(=O)c1ccc(Cl)c(NC(=O)CN2CCCCCC2)c1,-5,1,2,1,-10
CCn1cc(C(=O)NCc2ccc(C)cc2)c(=O)c2cc(S(=O)(=O)N3CCCCCC3)ccc21,nt,0,nt,nt,-4
O=C(CN(CC1CCCO1)C(=O)CNS(=O)(=O)c1ccc(F)cc1)NCc1ccc(F)cc1 (stereo unspecified),-3,0,-1,37*,5
CC1CCN(CCCCOc2cccc(Br)c2)CC1,-47,0,-4,92*,-29
COc1cccc(CNc2nc3ccccc3c3nc(-c4cccc(C)c4)nn23)c1,nt,1,nt,nt,-1
COc1ccc(/C=C/C(=O)O/N=C(\N)c2cccnc2)cc1OC,16,-2,6,-6,-3
Cc1ccc(C(=O)Nc2ccc3c(c2)N(C)C(=O)c2ccccc2S3)cc1,nt,1,nt,nt,3
COCC(=O)Nc1cccc(C(F)(F)F)c1,-16,1,-6,-8,33*
Cc1ccc(S(=O)(=O)c2nnn3c2nc(NC2CCN(Cc4ccccc4)CC2)c2ccccc23)cc1C,-19,0,-3,12,37*
SMILES,D2 PAM-1,D2 ag-1,D2 ag-2,D2 antagonist,D2 PAM-2
O=C(NNC1CC(=O)N(c2ccc(Br)cc2)C1=O)c1ccco1 (stereo unspecified),-18,38*,2,-2,-21
COc1ccc(C(=O)Nc2cc3c(oc2=O)CCCC3=O)cc1,-1,2,-6,10,44*
COc1cccc(/C=C/C(=O)Nc2ccc3nc4n(c(=O)c3c2)CCCC4)c1OC,2,-1,1,-2,35*
COc1ccc(S(=O)(=O)n2nc(C)c(S(=O)(=O)N3CCCCCC3)c2C)cc1C,nt,0,nt,nt,4
CCN(CC)S(=O)(=O)c1ccc(-n2cnc3cc(C)c(C)cc32)nc1,-10,1,-1,-10,38*
CCN(CC)c1ccc2cc(C=O)c(=O)oc2c1,-13,65*,-2,-46,-6
O=C(Nc1ccc(Cl)cc1)NC1CCCC1Cc1ccco1 (stereo unspecified),-25,1,-3,53*,-16
CCN(C(=O)c1c(OC)cccc1OC)c1nnc(-c2cccnc2)s1,0,0,1,-13,52*
O=C(NC1CC2CCCC(C1)N2Cc1ccc(F)cc1)c1ccc(F)cc1 (stereo unspecified),-75,1,-9,75*,-22
Cc1ccccc1CNC(=O)CCCn1c(=O)c2cccn2c2cccnc21,nt,0,nt,nt,3
Brc1cccc(OCCN2CCOCC2)c1,-72,1,-5,2,-11
COc1ccc(-n2ncc3c(NCc4ccco4)ncnc32)cc1,-1,-1,1,-4,18
O=C(CCN1CCOCC1)NNC(=O)c1ccc([N+](=O)[O-])cc1[N+](=O)[O-],59*,nt,6,nt,nt
CC(C)c1ccc(S(=O)(=O)NCc2nc3cccnc3n2Cc2ccc(F)cc2)cc1,nt,0,nt,nt,6
COc1cc2ccccc2nn1,-6,1,-2,-5,12
CCCCCCCC(=O)N/N=C(\C)c1ccc(N)cc1,nt,0,nt,12,5
COc1ccc2c(C(=O)CN3CCSCC3)c[nH]c2c1,-3,-1,-4,10,15
Cc1cccc(N2CCN(C(=O)c3sc4nc5n(c(=O)c4c3C)CCC5)CC2C)c1 (stereo unspecified),nt,-1,nt,nt,16
Cc1cc2nc(CCN(C(=S)NCC3CCCO3)C3CCCC3)[nH]c2cc1C (stereo unspecified),-8,0,-18,31*,-4
CC(C)N1CC(COc2ccc(Br)cc2)OC1=O (stereo unspecified),-4,0,2,41*,2
Cc1cccc2c1N(CCOc1ccccc1Cl)C(=O)C2=O,-36,-1,-14,30*,-8
COC(=O)c1cc(NC(=O)c2cccc(Cl)c2)c(=O)oc1/C=C/Nc1cc(C)cc(C)c1,nt,41*,nt,5,9
O=C(Nc1cc(=O)c2ccccc2o1)N1CCCCC1,-13,2,-1,17,9
CCCSc1ncc(Cl)c(C(=O)Nc2scc(-c3ccc(C)cc3)c2C(=O)OCC)n1,nt,0,nt,nt,nt
N#C/C(=C\c1ccc(-c2ccccc2[N+](=O)[O-])o1)C(=O)Nc1nc(-c2cccs2)cs1,-38,0,-9,32*,16
CC(C)N1CCc2c(sc(NC(=S)NC(=O)c3ccccc3)c2C#N)C1,-9,3,-9,1,1
Cc1ccccc1C(=O)Nc1ccccc1OCc1cc(=O)n2ccccc2n1,nt,-2,nt,nt,-6
COc1cccc(/C=C/C(=O)Nc2ccc3c(c2)OCCO3)c1OC,-32,1,0,69*,-23

# Bioassay records (PubChem)
